Assay outcomes from PubChem BioAssay.
PAX8 reporter = lowers PAX8-driven luciferase in RMG-I cells; RMG-I TPO-luciferase reporter, SteadyGlo, 24 h; inhibition, % at 12.6 µM; hit rate 1.2% among 360,000; AID 652154;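 active = mean replicate inhibition at least 60% with every replicate also reaching 60%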;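 note: luciferase light reporting Pax8 driven TPO promoter activity; plate controls were median of neutral control wells for no effect and mitoxantrone controls for full effect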
ABHD5 PLIN5 PPI = blocks binding of human ABHD5 to perilipin-5; Q00G26+Q8WTS1; Split G. princeps luciferase complementation, luminescence, 4 h; inhibition, % at 4 µM; hit rate 0.78% among 360,000;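 active = inhibition above the mean inhibition across every tested compound plus 3 SD, cut at about 22% in these data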;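 note: 0% = DMSO only wells and the 100% control is not disclosed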
Target sequence (Q00G26 whole entry, looked up): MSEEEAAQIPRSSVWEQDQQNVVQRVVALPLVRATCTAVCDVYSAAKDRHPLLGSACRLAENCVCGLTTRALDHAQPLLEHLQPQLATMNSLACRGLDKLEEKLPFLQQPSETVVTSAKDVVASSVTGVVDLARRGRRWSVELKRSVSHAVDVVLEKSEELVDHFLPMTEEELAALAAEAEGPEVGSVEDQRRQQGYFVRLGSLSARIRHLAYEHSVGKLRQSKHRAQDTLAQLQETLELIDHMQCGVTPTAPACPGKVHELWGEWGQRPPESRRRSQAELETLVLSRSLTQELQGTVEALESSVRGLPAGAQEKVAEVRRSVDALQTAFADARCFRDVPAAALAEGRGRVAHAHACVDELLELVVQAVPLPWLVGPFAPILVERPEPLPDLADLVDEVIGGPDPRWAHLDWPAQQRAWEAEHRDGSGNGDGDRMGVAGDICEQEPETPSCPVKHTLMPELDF
Target sequence (Q8WTS1 whole entry, looked up): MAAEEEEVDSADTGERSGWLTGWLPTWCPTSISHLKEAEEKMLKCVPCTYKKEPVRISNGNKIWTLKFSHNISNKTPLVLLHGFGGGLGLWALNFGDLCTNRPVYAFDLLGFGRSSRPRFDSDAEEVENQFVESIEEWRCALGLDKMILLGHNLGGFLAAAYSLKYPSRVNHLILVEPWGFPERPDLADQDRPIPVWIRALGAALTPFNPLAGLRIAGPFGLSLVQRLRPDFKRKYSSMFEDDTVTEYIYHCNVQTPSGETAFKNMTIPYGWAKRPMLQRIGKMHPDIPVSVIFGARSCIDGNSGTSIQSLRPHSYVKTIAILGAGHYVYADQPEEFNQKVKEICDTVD
Shn3 3UTR inh = inhibitors of Schnurri-3 3'UTR reporter in osteoblasts | Clone20 osteoblast Shn3 3'UTR firefly luciferase, 24 h | inhibition, % at 12.5 µM | hit rate 0.52% among 360,000 | AID 588674;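 active = mean inhibition of at least 75% with every replicate also reaching 75%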;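 note: 0% = median of neutral control wells and 100% = pilot-screen positive control compound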
Peg3 promoter = reduces Peg3 promoter-driven luciferase expression in HeLa; inhibition, % at 20 µM; hit rate 1.7% among 360,000; HeLa PEG-Prom luciferase reporter, luminescence, overnight;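 active = inhibition of at least 50% at 20 µM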
MITF TRPM1 inh = MITF TRPM1 promoter inhibition in SK-MEL-5 cells; inhibition, % at 12.5 µM; AID 488899; hit rate 0.83% among 330,000; SK-MEL-5 TRPM1 promoter luciferase, 24 h;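 active = mean inhibition across replicates of 60% or more, whatever share of single replicates reaches that level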
EWS-Fli inh = inhibitors of EWS/Fli oncoprotein transcriptional activity | inhibition, % at 12.6 µM | hit rate 0.67% among 350,000 | A673 NR0B1-luciferase reporter, viability-normalised;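 active = mean inhibition of at least 50% after viability correction, with every replicate also passing that limit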;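 note: firefly luciferase signal divided by Alamar Blue viability fluorescence both relative to DMSO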
* hit, by the source's call; nt = no result given. Sampled rows, rich in hits. Any-hit rate of the full collection: about 3%.

SMILES	PAX8 reporter	ABHD5 PLIN5 PPI	Shn3 3UTR inh	Peg3 promoter	MITF TRPM1 inh	EWS-Fli inh
Cn1nnnc1Sc1ncnc2scc(-c3ccc(Cl)cc3)c12	57	1	82	95*	90*	46
C[C@@H]1CN([C@@H](C)CO)C(=O)c2cc(NC(=O)Nc3ccc(F)cc3)ccc2O[C@@H]1CN(C)C(=O)Nc1cccc2ccccc12	75*	nt	nt	nt	nt	16
CCNC(=O)[C@H]1[C@H](CO)[C@H]2Cn3c(ccc(-c4cccc(F)c4)c3=O)[C@@H]1N2C(C)=O	nt	nt	nt	nt	nt	-1
COc1cccc(-c2cnc3c(NC=O)cc(-c4cc(OC)c(OC)c(OC)c4)cn23)c1	-1	5	39	32	nt	8
C[C@H](CO)N1C[C@H](C)[C@@H](CN(C)Cc2ccc(-c3ccccc3)cc2)Oc2c(NS(=O)(=O)c3ccc(F)cc3)cccc2C1=O	-7	6	-34	-3	-7	-3
C[C@H]1CN([C@@H](C)CO)C(=O)c2cccc(NC(=O)Nc3ccc(C(F)(F)F)cc3)c2O[C@@H]1CN(C)Cc1ccc(Cl)c(Cl)c1	27	-6	18	97*	46	4
O=c1c2cc(Cl)cc(Cl)c2nc2n1CCC2	17	-3	9	25	18	7
O=C(Nc1cccc(F)c1)N1CCCCN2[C@H](CO)[C@@H](c3ccc(C#Cc4ccccc4)cc3)[C@H]2C1	116*	nt	nt	nt	nt	42
CCNC(=O)C[C@H]1CC[C@@H](NC(=O)C2CCC2)[C@H](CO)O1	nt	nt	nt	nt	nt	-4
CCNC(=O)C[C@H]1CC[C@@H]2[C@H](COc3ccc(NC(=O)Nc4ccc(F)cc4)cc3C(=O)N2C)O1	12	nt	nt	nt	nt	-6
CO[C@@H]1CN(C)C(=O)c2cc(NC(=O)Nc3ccccc3F)ccc2OC[C@@H](C)N(C(C)=O)C[C@@H]1C	3	nt	nt	nt	nt	0
C[C@H]1CN([C@@H](C)CO)C(=O)c2cc(NC(=O)Cc3ccccc3)ccc2O[C@H]1CN(C)Cc1ccc2c(c1)OCO2	7	nt	nt	nt	nt	nt
O=C(C[n+]1cc(-c2ccc(Cl)c(Cl)c2)n2c1CCC2)N1c2ccccc2Sc2ccccc21	40	34*	6	-6	3	nt
CCN1C(=O)[C@@H]2[C@@H]3CN(S(=O)(=O)c4ccc(C)cc4)[C@@H](c4ccccc4)[C@@H]3C(=O)C[C@@H]2C1=O	7	-2	-16	4	nt	2
Cc1cc(C)cc(S(=O)(=O)Cc2noc(C(=O)NCc3ccccc3)c2C(=O)NCc2ccccc2)c1	4	-6	4	18	6	6
CCCC(=O)N1CC2(C1)CN(C(=O)Nc1cccc(F)c1)[C@H](CO)c1c2c2ccc(OC)cc2n1C	nt	nt	nt	nt	nt	7
CCCC(=O)N1CC2(C1)CN(C(=O)C1CCCCC1)[C@H](CO)c1[nH]c3cc(OC)ccc3c12	-1	nt	nt	nt	nt	6
C[C@@H]1CN([C@H](C)CO)C(=O)c2cc(NC(=O)Nc3ccc(C(F)(F)F)cc3)ccc2O[C@@H]1CN(C)C(=O)Nc1ccc(F)cc1	nt	nt	nt	nt	nt	-12
O=C(COC(=O)c1sc2ccccc2c1Cl)NCC1CCCCC1	-15	-2	-5	59*	2	nt
CC(=O)O[C@H]1C(=O)[C@]2(C)[C@H]([C@H](OC(=O)c3ccccc3)[C@]3(O)C[C@H](OC(=O)[C@H](O)[C@@H](NC(=O)c4ccccc4)c4ccccc4)C(C)=C1C3(C)C)[C@]1(OC(C)=O)CO[C@@H]1C[C@@H]2O	40	2	40	15	30	61*
O=C1NC2c3ccccc3CC2O1 (stereo not given)	1	1	6	-11	9	2
COc1ccc(NC(=O)c2nc(S(=O)(=O)Cc3cccc(C)c3)ncc2Cl)c(OC)c1	45	15	97*	108*	43	nt
Cc1cc(C)c2sc(N(CCCN(C)C)C(=O)c3ccc(S(=O)(=O)N4CCc5ccccc5C4)cc3)nc2c1	nt	11	-28	96*	89*	nt
CC[n+]1c(/C=C/N(C)c2ccccc2)n(-c2ccccc2)c2ccc(-c3nc4ccccc4s3)cc21	nt	36*	98*	112*	91*	nt
O=C(CN1C(=O)c2ccccc2S1(=O)=O)c1ccc(F)c(F)c1	64*	-4	35	0	12	35
SMILES	PAX8 reporter	ABHD5 PLIN5 PPI	Shn3 3UTR inh	Peg3 promoter	MITF TRPM1 inh	EWS-Fli inh
Cc1noc(C)c1S(=O)(=O)Nc1ccc2c(c1)C(=O)N([C@H](C)CO)C[C@H](C)[C@@H](CN(C)Cc1ccc(C(F)(F)F)cc1)OCCCC[C@H](C)O2	72*	nt	nt	nt	nt	nt
C/C=C/c1ccc([C@H]2[C@@H](CO)N3CCCCN(C(=O)Nc4cc(F)ccc4F)C[C@H]23)cc1	18	nt	nt	nt	nt	0
C[C@H]1CN([C@@H](C)CO)S(=O)(=O)c2ccc(-c3ccncc3)cc2O[C@H]1CN(C)C(=O)c1ccc2c(c1)OCO2	nt	nt	nt	nt	nt	5
COc1ccc(C(=O)N2C=Cc3ccccc3C2C#N)cc1 (stereo not given)	-2	-1	11	0	nt	-1
COc1ccc(CCNCCC(c2ccccc2)c2ccccc2)cc1OC	4	1	16	-13	nt	8
COc1ccccc1Cc1c(-c2ccc(C)cc2)nc2ccc(Cl)cn12	-138	-6	-41	-233	nt	-85
COc1ccc(NC(=O)Nc2ccc3c(c2)C(=O)N([C@@H](C)CO)C[C@H](C)[C@H](CN(C)Cc2ccc(C(F)(F)F)cc2)OCCCC[C@@H](C)O3)cc1	57	nt	nt	nt	nt	4
C=CC[n+]1ccc(/C=C2\C=Cc3cc(C)ccc3N2CC)c2ccccc21	nt	18	71	43	84*	nt
CCN(CC)S(=O)(=O)c1cccc(C(=O)N/N=C/c2cccc(O)c2O)c1	48	4	90*	42	16	9
CNC[C@H]1Oc2c(NC(=O)Nc3cccc4ccccc34)cccc2C(=O)N([C@H](C)CO)C[C@@H]1C	34	nt	nt	nt	nt	-4
C[C@H](O)C#Cc1cnc2c(c1)C(=O)N([C@H](C)CO)C[C@@H](C)[C@H](CN(C)C(=O)c1ccncc1)O2	nt	nt	nt	nt	nt	-1
COC(=O)C1=C(C)N(Cc2cccc(C(F)(F)F)c2)C(=NCC2CC2)NC1c1cccc(C(F)(F)F)c1 (stereo not given)	89*	nt	nt	nt	nt	45
CC(=O)O[C@H]1C(=O)[C@@]2(C)C([C@H](OC(=O)c3ccccc3)[C@]3(O)C[C@H](OC(=O)[C@H](O)[C@@H](NC(=O)c4ccccc4)c4ccccc4)C(C)=C1C3(C)C)[C@]1(OC(C)=O)CO[C@@H]1C[C@H]2O (stereo not given in full)	nt	0	12	31	nt	55*
Cc1ccc(OCC(=O)c2cc(C)n(CC(F)(F)F)c2C)c([N+](=O)[O-])n1	-5	7	-10	-13	4	-3
Nc1nnn(CC(=O)N/N=C/c2cccc3ccccc23)n1	nt	1	9	5	-2	nt
Cc1cc(C(=O)N/N=C/c2cc(N=Nc3ccccc3)ccc2O)n[nH]1	nt	0	87*	-26	41	nt
Cc1cccc(NC(=S)NC(=O)/C=C/c2ccco2)c1	-4	6	-6	-84	-3	36
CC(C)(C)c1ccc(-c2cn(-c3ccc(Br)cc3)c3[n+]2CCCS3)cc1	95*	10	80	45	90*	39
Cc1ccc2nc(N3CCN(c4cccc(C)c4C)CC3)c3nnnn3c2c1	-4	2	7	10	10	nt
